Test results published in PubChem BioAssay (NCATS).
Records with an inconclusive call do not appear. Unmarked numbers belong to inactive results. The source made the active and inactive calls. The call rests on the fitted dose curve; in most records, active means well fitted cell-killing curve with a large enough effect; inconclusive means small, poorly fitted or top-dose-only effect; inactive means flat fitted curve, though single readings scatter.

Test: Cell Viability - LYMP2-017 (AID 972);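 further: cells exposed to compound for 24 hours at 37 °C; nearly all actives have a fitted effect of over 55% in size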
Conditions: LYMP2-017 lymphoblastoid cell viability; series mostly up to 92.2 µM; activity change, negative = cytotoxicity: at the top concentration
In short: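 Steps: plate 2500 lymphoblastoid cells per well; incubate 5 hr at 37 C; add compound across a concentration series and incubate 24 hr at 37 C; add CellTiter-Glo and read luminescence after 30 min at room temperature; fit Hill curves for AC50.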
On the % scale 0 is the no-effect control and ±100 the full control effect; potency means the concentration at half of the fitted maximal effect.

| Compound | activity change, negative = cytotoxicity [%] | Potency |
| --- | --- | --- |
| CC(=O)Nc1ccc(C)cc1 | -5.97 |  |
| O=C1OC(=O)c2c(Br)c(Br)c(Br)c(Br)c21 | -8.46 |  |
| O=C(O)CNC(=O)c1ccc([N+](=O)[O-])cc1 | -6.36 |  |
| Cc1ccccc1C=O | 10.4 |  |
| CNc1ccccc1 | -3.67 |  |
| Cc1cccc(C(=O)O)c1 | -1.25 |  |
| CC1CCC2CC1C2(C)C (centres undefined) | -15.5 |  |
| CC(C)C=O | -0.76 |  |
| O=Cc1ccc(CO)o1 | -0.311 |  |
| O=[N+]([O-])c1ccccc1CCO | 3.51 |  |
| O=Cc1c(Cl)cccc1Cl | -0.929 |  |
| CCCCCCC=O | -6.22 |  |
| CCCCC(CC)COCC1CO1 (centres undefined) | 3.07 |  |
| CC(CCl)OC(C)CCl (centres undefined) | -9.45 |  |
| COc1ccc(N)c(C)c1 | 6.19 |  |
| CC=C(Cl)Cl | -9.88 |  |
| O=[N+]([O-])c1c(Cl)cc(Cl)cc1Cl | -14.2 |  |

| Compound | activity change, negative = cytotoxicity [%] | Potency |
| --- | --- | --- |
| CCC(C)(C)C(=O)O | 8.68 |  |
| CCOC(C)(C)C | -6.67 |  |
| CC(C)(O)CCC(C)(C)O | -10.5 |  |
| COCCOC(=O)c1ccccc1C(=O)OCCOC | -3.57 |  |
| C=C(C)C1CC=C(C)C(OC(C)=O)C1 (centres undefined) | 4.82 |  |
| CSCCC=O | -9.05 |  |
| CCCCC(C=O)CC (centres undefined) | -5.86 |  |
| Cc1nc2ccc(Cl)cc2[nH]1 | -16.3 |  |
| CC(O)COC(C)(C)C (centres undefined) | -0.734 |  |
| CCOCC(=O)O | -6.6 |  |
| CC1=C(/C=C/C(C)=C/C=C/C(C)=C\C=O)C(C)(C)CCC1 |  | 50.1 µM (active) |
| [O-]/[N+](=N\O)c1ccccc1 | -10.6 |  |
| Cc1ccc2oc(=O)ccc2c1 | -19.1 |  |
| CC(=O)c1ccccc1[N+](=O)[O-] | -15.7 |  |
| Cc1ccc(C(C)(C)C)cc1 | -13.4 |  |
| O=[N+]([O-])c1ccc2nc[nH]c2c1 | -1.32 |  |
| CC(C)N=C=NC(C)C | -6.44 |  |
